The list is not random: actives were taken first. Their share in the collection is about 7.4%.
HEK cytotox – Cytotoxic Profiling in HEK 293 Cell Line of Diverse Libraries Using Quantitative High-Throughput Screening. HEK 293 viability, ATP luminescence (CellTiter-Glo), 48-72 h. Potency, µM (highest dose often 115 µM), inactives show at the highest dose activity change, negative = cytotoxicity, most hits filed as inhibitors. 6.6% of 94,000 active. AID 1345083, 2018; further: nearly all actives have a fitted effect of over 60% in size
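qHTS cytotoxicity; HEK 293, 250 cells/well; compound pinned; 48 or 72 hr, 37 degree Celsius, 5% CO2, 95% humidity; CellTiter-Glo, 10 min RT; luminescence (ATP).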
SNCA expr inhib – Primary qHTS assay for inhibitors of alpha-synuclein gene (SNCA) expression; HEK-293 SNCA-luciferase knock-in, luminescence, 24 h; Potency, µM (titrated, usually from 57.2 µM), for inactives: at the top dose activity change, negative = inhibition, most hits filed as inhibitors; 0.17% of 140,000 active;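 further: plate controls were DMSO cells for no effect and cell-free wells for full effect; nearly all actives have a fitted effect of over 45% in size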
HEK293 viab – GF-AFC viability counterscreen for inhibitors of alpha-synuclein gene (SNCA) expression; HEK-293-SNCA-luc viability, GF-AFC fluorescence, 24 h; 0.12% of 150,000 active; Potency, µM (highest dose often 57.1 µM), inactives show at the top dose activity change, negative = cytotoxicity, usual class: cytotoxic;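 further: 0% = DMSO-treated cells and -100% = medium-only wells without cells; nearly all actives have a fitted effect of over 30% in size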
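Cytotoxicity counterscreen: after 24 h compound treatment of genome-edited SNCA-luciferase HEK-293 cells, live-cell protease substrate GF-AFC read by fluorescence after 30 min; activity scaled between DMSO (0%) and medium-only (-100%), curves Hill-fitted.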
FLuc inh – Firefly luciferase inhibition profiling of diverse chemical library using quantitative high-throughput screening; Potency, µM (doses to about 115 µM), most hits filed as inhibitors; Luciferin 4-monooxygenase (Photinus pyralis), P08659; 2.5% of 76,000 active; purified P. pyralis luciferase, luminescence, biochemical; further: nearly all actives have a fitted effect of over 65% in size
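Biochemical qHTS: compound (6-point titration) added to 10uM D-luciferin plus 10uM ATP in Tris acetate pH 7.5 buffer with Mg, Tween-20 and BSA, then purified enzyme at 10nM; light output imaged.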
3T3 cytotox – Cytotoxic Profiling in NIH 3T3 Cell Line of Diverse Libraries Using Quantitative High-Throughput Screening | Potency, µM (highest dose often 96.7 µM), without a hit: top-dose activity change, negative = cytotoxicity, actives largely listed as inhibitors | 4.3% of 94,000 active | AID 1345082, 2018 | NIH 3T3 viability, CellTiter-Glo ATP luminescence, 48-72 h; further: nearly all actives have a fitted effect of over 55% in size
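Cytotoxicity is measured as loss of cellular ATP: NIH 3T3 cells (400/well) are exposed to compound for 48 or 72 hr at 37 °C, then CellTiter-Glo luminescence is imaged after 10 min at room temperature.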
NPR1 antag – Natriuretic polypeptide receptor (hNpr1) antagonism - Primary qHTS; 1.6% of 76,000 active; AID 1347048, 2019; HEK293 hNpr1 GloSensor cGMP, ANP-stimulated luminescence; Atrial natriuretic peptide receptor 1 (Homo sapiens), P16066; Potency, µM (top dose mostly 46.3 µM), without a hit: at the highest dose activity change, negative = inhibition, hits mostly inhibitors; calls by dose curve; further: nearly all actives have a fitted effect of over 60% in size
Target sequence (P16066 whole entry, looked up): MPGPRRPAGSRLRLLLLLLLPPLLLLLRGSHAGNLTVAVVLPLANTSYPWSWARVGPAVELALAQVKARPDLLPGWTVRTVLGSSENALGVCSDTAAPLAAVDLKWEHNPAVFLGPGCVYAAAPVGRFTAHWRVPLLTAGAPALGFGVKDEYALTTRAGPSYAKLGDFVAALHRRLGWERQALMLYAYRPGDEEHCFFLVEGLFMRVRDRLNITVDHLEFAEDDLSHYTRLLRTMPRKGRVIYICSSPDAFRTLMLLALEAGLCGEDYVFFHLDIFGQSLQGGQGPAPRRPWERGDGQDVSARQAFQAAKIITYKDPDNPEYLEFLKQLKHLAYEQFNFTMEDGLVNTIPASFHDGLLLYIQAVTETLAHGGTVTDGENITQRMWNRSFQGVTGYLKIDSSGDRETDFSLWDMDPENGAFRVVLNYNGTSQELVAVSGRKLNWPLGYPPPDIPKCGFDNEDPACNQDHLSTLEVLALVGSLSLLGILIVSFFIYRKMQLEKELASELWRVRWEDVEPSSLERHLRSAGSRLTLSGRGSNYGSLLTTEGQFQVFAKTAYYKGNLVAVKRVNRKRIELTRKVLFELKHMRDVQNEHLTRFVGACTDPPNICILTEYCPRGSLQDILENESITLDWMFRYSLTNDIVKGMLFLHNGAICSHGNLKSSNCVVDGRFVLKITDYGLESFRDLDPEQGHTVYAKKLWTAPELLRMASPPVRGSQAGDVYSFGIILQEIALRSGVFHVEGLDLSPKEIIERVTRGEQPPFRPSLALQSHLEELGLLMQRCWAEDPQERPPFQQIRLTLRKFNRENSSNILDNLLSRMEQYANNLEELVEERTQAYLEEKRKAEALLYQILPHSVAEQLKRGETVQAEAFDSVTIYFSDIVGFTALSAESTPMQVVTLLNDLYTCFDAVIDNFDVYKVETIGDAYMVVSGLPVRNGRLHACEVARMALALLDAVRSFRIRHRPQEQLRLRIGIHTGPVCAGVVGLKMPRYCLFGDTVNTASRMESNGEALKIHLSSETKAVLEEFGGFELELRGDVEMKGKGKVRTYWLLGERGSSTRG
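Compound pre-incubated 30 min at room temperature on GloSensor-loaded HEK293 cells stably carrying hNpr1 and the pGS-40F cGMP biosensor. Stimulation uses hNppA at 0.1 nM final; luminescence is taken at baseline and 20 min post-agonist.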
An asterisk follows results filed as active; i = inactive; ? = inconclusive; · = no result shown; ! = not active in a repeat; [ ] = dose if it differs, or a comment. Unless noted, the call rests on the fitted dose curve; in most records, active means well fitted curve in the direction sought with a large enough effect; inconclusive means small, poorly fitted or top-dose-only effect, or another doubt; inactive means no such curve, though single readings can be large; an effect the other way counts as inactive or inconclusive. Unless noted, on the % scale 0 is the no-effect control and ±100 the full control effect; potency means the concentration at half of the fitted maximal effect.

SMILES	HEK cytotox	SNCA expr inhib	HEK293 viab	FLuc inh	3T3 cytotox	NPR1 antag
O=C(NCc1ccco1)N1CCc2nc3cc(-c4ccccc4Cl)[nH]n3c(=O)c2C1	?	?	-11%	14µM*	?	-15%
COc1ccccc1-c1ccc(C(=O)N2CCC(N[S+](=O)([O-])c3cccs3)CC2)cc1	89µM*!	-3%	4%[12.5 µM]	·	?	·
Cc1ccc(N2Cc3c(NCCCc4ccccc4)ncnc3N(C)CC2=O)cc1	?	-4%	6%	i	?	6%
C[C@H]1CCCN1C(=O)c1nnc(COc2ccc3cccnc3c2)n1-c1cccnc1	-16%[172 µM]	?	-10%[87.6 µM]	i	?	5%[70.6 µM]
CCc1ccc(C(=O)NC2CCN(c3cc(-c4cccs4)[nH]n3)C2)cc1 (stereo not given)	?	-21%	-22%	i	?	1%
CN(C)C[C@H]1O[C@H](Cc2cc(-c3ccc(F)cc3)on2)CC[C@@H]1O	-29%[172 µM]	159%[87.6 µM]	6%[87.6 µM]	i	-30%[138 µM]	-18%[70.6 µM]
Cc1ccc2oc([C@H]3CCN(Cc4ccccn4)C3)nc2c1	?	72%[87.6 µM]	4%[87.6 µM]	?	?	-17%[70.6 µM]
CN1CCCC2(CCN(S(=O)(=O)c3ccc4[nH]c(=O)[nH]c4c3)C2)C1=O (stereo not given)	0%	8%	11%	i	i	3%
CN1CCCN(C(=O)C2CCCC2)c2ccccc21	89µM*	-14%	10%	i	?	-5%
C#CCNC(=O)C1CCCN1Cc1ccc(-c2cncnc2)cc1 (stereo not given)	-18%[172 µM]	-16%[87.6 µM]	1%[87.6 µM]	·	-13%[138 µM]	·
CCOc1ccc(CC(=O)N2CCC(Cc3nc(C(C)C)no3)CC2)cc1	?	32%	-5%	i	-28%	-15%
CC(C)(C)Nc1nc2cc(Cl)c(Cl)cc2nc1S(C)(=O)=O	·	·	15µM*	·	·	·
COc1ccc(OC)c(CN2CCNc3cnc(OCc4cccnc4)cc3C2)c1	?	22%[87.6 µM]	3%[87.6 µM]	i	?	-11%[70.6 µM]
Cc1nnc(-c2cc(-c3cccc(CO)c3)ccn2)n1Cc1cccnc1	-2%[172 µM]	5%[87.6 µM]	7%[87.6 µM]	i	?	2%[70.6 µM]
CC(=O)N1CCN(c2cccc(C=O)c2)C(=O)C1	1%[172 µM]	-8%[87.6 µM]	-1%[87.6 µM]	·	4%[138 µM]	·
CN1[C@@H](CCC(=O)NCc2ccc(F)cc2)CNC(=O)[C@@H]2[C@H]1CCN2Cc1cccc(Cl)c1	?	-18%	1%	i	?	0%
Cc1ccc(CN2CC[C@H](c3nc4ccc(C)cc4[nH]3)C2)cc1	?	33%[87.6 µM]	-6%[87.6 µM]	i	?	-14%[70.6 µM]
O=C(N[C@H]1CCN2C(=O)c3ccc(Cl)cc3NC(=O)[C@H]12)c1cccs1	-7%[172 µM]	-14%[87.6 µM]	-8%[87.6 µM]	i	89µM*	1%[70.6 µM]
O=C(Nc1cccc2ccccc12)O[C@@H]1CO[C@H]2[C@@H]1OC[C@@H]2NC(=O)C1CCC1	-8%[172 µM]	-14%[87.6 µM]	-3%[87.6 µM]	i	-6%[174 µM]	-2%[70.6 µM]
COc1ccc(CN2CCc3nc(C(=O)Nc4cccnc4)oc3CC2)cc1OC	?	-6%[87.6 µM]	6%[87.6 µM]	i	?	-17%[70.6 µM]
O=C(c1ccc(=O)[nH]c1)N1CCCC(CCc2cccc(C(F)(F)F)c2)C1 (stereo not given)	?	-20%	0%	i	?	-6%
COc1ccc(CCNC(=O)C2CCc3nnc(CNC(=O)NC(C)(C)C)n32)cc1 (stereo not given)	4%	10%	6%	·	-6%	·
COc1ccc(CN2C[C@@H]3[C@H](C2)N(CC(C)C)C(=O)C(C)(C)[S+]3(=O)[O-])cc1O	i	?	-1%[87.6 µM]	i	?	2%[70.6 µM]
CC(C)CNc1ccc2c(n1)C(C)(C(=O)Nc1ccncc1)CN(Cc1ccccc1)C2 (stereo not given)	32µM*	?	?	i	22µM*	-16%[70.6 µM]
CN1C[C@@H](NC(=O)c2ccccc2)C[C@H]1c1nc(-c2ccncc2)no1	-1%[172 µM]	-10%[87.6 µM]	0%[87.6 µM]	i	-2%[138 µM]	1%[70.6 µM]
SMILES	HEK cytotox	SNCA expr inhib	HEK293 viab	FLuc inh	3T3 cytotox	NPR1 antag
O=C(NC1CC1)c1cc(C2CC2)nc2c1c(C1CCCN1)nn2-c1ccccc1 (stereo not given)	79µM*	-7%[87.6 µM]	-4%[87.6 µM]	·	32µM*	·
CC1=C[C@@H](CNC(=O)NC2CCCCC2)[C@H](C(C)C)C[C@H]1Cc1nc2c(C)cccc2[nH]1	-10%	-10%	-27%	i	-14%	3%
CC(C)NC(=O)c1ccc(-c2nnc3ccc(NC(=O)C4CCC4)cn23)cc1	?	11%	-7%	i	-13%	-1%
COc1ccccc1NC(=O)Cn1c(N(C)Cc2ccccc2)nc(C)cc1=O	?	-16%	1%	i	?	-26%
Cc1ccc(Nc2ccnc(N3CCCC3C(=O)N3CCN(Cc4ccccc4)CC3)n2)cc1 (stereo not given)	14µM*	4%	-20%[12.5 µM]	·	35µM*	·
Cc1ccc(C(=O)N2CCN(c3nccc(Nc4ccccc4F)n3)CC2)cc1	45µM*!	?	-11%	·	?	·
O=C(NCCCc1ccccc1)C1CCCN(Cc2cccc(-c3ccsc3)c2)C1 (stereo not given)	40µM*	·	·	·	35µM*	·
O=C(NCc1ccc(F)cc1)C1CCN(Cc2ccccc2-c2cccnc2)CC1	-30%	1%	3%[12.5 µM]	·	-17%	·
CN(Cc1ccc(-c2ccccc2)cc1)Cc1ccnn1C	25µM*	32%[87.6 µM]	2%[87.6 µM]	?	?	20µM*
Cc1nn(-c2ccccc2)c2c1C(C1CC1)N(C1CN(C(=O)c3ccc(F)cc3)C1)C2=O (stereo not given)	45µM*	·	·	·	?	·
CC1(C(=O)N2CCC(c3ccccc3)CC2)CCc2cnc(Nc3ccncc3)nc21 (stereo not given)	71µM*	-30%[87.6 µM]	?	i	?	?
COc1ccccc1-c1ccc(CN2CC3CCC(C2)N3c2ccc(C(F)(F)F)cc2)cc1	-22%	5%	-6%	·	-11%	·
Cc1nn(-c2ccc(C(C)C)cc2)c(C)c1[C@@H]1C=C[C@@H](NC(=O)NC2CCCCC2)C1	?	-9%[87.6 µM]	-30%[87.6 µM]	7.9µM*	?	?
O=C(Nc1ccc(Cl)cc1Cl)c1cc2cccnn2n1	?	?	6%[87.6 µM]	0.32µM*	?	2.2µM*
CN(C)c1ccc2ncc(Nc3ccc(Cl)cn3)n2n1	?	6%[87.6 µM]	6%[87.6 µM]	i	112µM*	-17%[70.6 µM]
